Screening results as filed in PubChem BioAssay.
MCF10A rereplic: inducers of DNA re-replication in MCF 10A breast cells; AID 624296; 350,000 tested, 2.9% active; Potency, µM (highest dose often 46.1 µM), usual class: activators; MCF 10A DNA re-replication, Hoechst nuclear intensity, 48 h; also: nearly all actives have a fitted effect of over 50% in size
KB-3-1 tox: KB-3-1 parental cell cytotoxicity; KB-3-1 viability, CellTiter-Glo ATP luminescence, 72 h; Potency, µM (series often up to 46.1 µM), most hits filed as cytotoxic; 400,000 tested, 1.4% active; AID 1347075; also: nearly all actives have a fitted effect of over 60% in size
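Here the drug-naive KB-3-1 line serves as comparator for MDR sub-line selectivity; cells received compound titrations, 72 h at 37 °C, then CellTiter-Glo readout.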
SW480 rerep: inducers of DNA re-replication in SW480 colon cancer cells. SW480 DNA re-replication, Hoechst DNA content imaging, 48 h. AID 624297. Potency, µM (series often up to 46.1 µM), most hits filed as activators. 340,000 tested, 1.8% active; also: nearly all actives have a fitted effect of over 55% in size
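SW480 cells exposed to compounds for 48 hr at 37 C, 5% CO2, then Hoechst-stained 40 min. Nuclear DNA content imaged by fluorescence scanning (405 nm excitation, 500-530 nm emission); re-replication scored as increased high-intensity nuclei.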
KB-V1 MDR tox: kills drug-selected multidrug resistant KB-V1 cells; AID 1347076; KB-V1 MDR cells viability, CellTiter-Glo, 72 h; 400,000 tested, 3.4% active; Potency, µM (highest dose often 46.1 µM), most hits filed as cytotoxic; also: nearly all actives have a fitted effect of over 60% in size
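Following 72 h at 37 degrees C with compound, KB-V1 cell viability was read by CellTiter-Glo luminescence, medium being phenol-red-free DMEM plus 10% FBS; concentration-response parameters came from normalized, curve-fitted qHTS data.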
DRD3 antagonist: blocks the human D3 dopamine receptor; 360,000 tested, 2.5% active; AID 652054; D3R cells, DiscoveRx beta-arrestin luminescence, antagonist mode; stronger effect = lower value; max response, negative = inhibition, %; in the data active = max response below about -50%; inconclusive = no clear call, values can overlap the other calls
Target sequence (P35462 whole entry, looked up): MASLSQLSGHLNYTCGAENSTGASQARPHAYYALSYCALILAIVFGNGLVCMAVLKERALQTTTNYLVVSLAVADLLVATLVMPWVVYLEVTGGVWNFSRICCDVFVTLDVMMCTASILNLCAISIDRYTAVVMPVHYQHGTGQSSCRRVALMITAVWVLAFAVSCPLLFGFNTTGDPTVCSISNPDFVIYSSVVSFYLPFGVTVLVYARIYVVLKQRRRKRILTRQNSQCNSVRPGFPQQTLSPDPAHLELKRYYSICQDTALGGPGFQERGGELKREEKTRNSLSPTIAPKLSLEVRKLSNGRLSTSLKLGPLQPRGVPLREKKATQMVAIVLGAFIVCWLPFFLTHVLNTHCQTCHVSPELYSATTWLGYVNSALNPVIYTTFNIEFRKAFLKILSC
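Cells expressing the human receptor were seeded at 1500 cells/well, incubated overnight at 37 degrees C in 5% CO2, then exposed to library compounds with dopamine controls for 90 minutes at 37 degrees C before luminescent detection.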
D3 ag: activates the human D3 dopamine receptor; D3R DiscoveRx beta-arrestin cells, luminescence, 90 min; max activation, %; 410,000 tested, 0.58% active; in the data active = max activation above about 30%
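Cells at 1500/well, incubated overnight, then treated with pinned compounds (dopamine as control) for 90 min at 37 degrees C. DiscoveRx reagent added for 30 - 60 minutes at room temperature; luminescence read.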
Hits are given with their value; - = inactive; ? = inconclusive; . = no result shown; ! = a repeat was not active; [ ] = remark or other dose. Compounds with a hit are over-represented: about 8.9% of the library has one in this group of screens. Unless noted, calls follow the shape of the dose curve; as a rule, active = well fitted curve in the direction sought with a large enough effect; inconclusive = small, poorly fitted or top-dose-only effect, or another doubt; inactive = no such curve, though single readings can be large; an effect the other way counts as inactive or inconclusive.

SMILES	MCF10A rereplic	KB-3-1 tox	SW480 rerep	KB-V1 MDR tox	DRD3 antagonist	D3 ag
O=C(CSc1nc2ccc(Cl)cc2[nH]1)NCCc1ccc(Cl)cc1	?	-	-	-	?	-
O=[N+]([O-])c1ccc(N=NN(CCO)CCO)cc1	-	-	23.1µM	-	-	-
Cc1nn(-c2ccccc2)c2c1C(=O)N(Cc1ccccc1)C(=O)C(C)(C)C2	-	-	-	-	-	-
CC(=O)Oc1ccc(C2(C)CC(C)(C)NC(=S)N2C)c(OC(C)=O)c1 (stereo unspecified)	1.3µM	-	-	-	-	-
CCOc1ccc(NC(=O)CCc2nc3cccnc3n2-c2ccccc2)cc1	.	-	.	-	.	-
O=c1oc2cc(O)ccc2cc1-c1nc2ccccc2o1	.	-	.	-	-	-
c1ccc2[nH]c(-c3ccncc3)nc2c1	-	-	-	-	-	-
COc1cc(Cl)c(NC(=O)c2cc3ccccn3n2)c(OC)c1	.	-	.	-	.	-
CCOc1ccccc1N(C)C(=O)NCc1noc2ccccc12	.	-	.	-	.	-
Cc1c(C(=O)OCCOc2ccccc2)[nH]c2c1C(=O)CCC2	?	-	-	12µM	-	-
O=C(Cn1c2ccccc2c(=O)c2ccccc21)Nc1cccc(F)c1	12µM	-	18µM	-	-	-
CC(NC(=O)c1ccc(S(=O)(=O)NCc2ccco2)cc1)c1ccc(F)cc1 (stereo unspecified)	-	-	-	-	-	-
COc1cc(OC)c(NC(=O)Cn2cnc3sc(C)c(S(=O)(=O)N4CCN(C)CC4)c3c2=O)cc1Cl	.	-	.	-	.	-
Fc1cccc(NC(=S)NCc2ccc(Cl)cc2)c1	-	-	-	?	-	-
Cc1ccc2c(CC(=O)Nc3cccc(Cl)c3C)coc2c1	.	-	.	-	.	-
O=c1[nH]c2ccccc2c2oc(CCl)nc12	20.6µM	-	-	?	-	-
CCOc1ccc(-c2nc(Cn3c(=O)cc(-c4ccccc4)c4c(C)nn(C)c43)c(C)o2)cc1	.	.	.	.	.	-
CC1=CC(=O)C(C(C)C)=C/C1=N/OS(=O)(=O)c1ccccc1	2.9µM	?	0.73µM	21µM	-79	-
CCN(CCCNC(=O)CN1N=C(c2ccccc2)CCC1=O)c1cccc(C)c1	.	.	.	.	.	40.5
COc1ccc(C(=O)C[C@@H]2OC[C@H](C(C)C)N2S(=O)(=O)c2ccc(C)cc2)cc1OC	.	-	.	20.6µM	-	-
N#C/C=C/C(=C\Nc1ccc(Cl)cc1)S(=O)(=O)c1ccccc1	?	-	-	-	-	-
Cc1cc(C)c(S(=O)(=O)NCCc2cc3c(C)ccc(C)c3[nH]c2=O)c(C)c1	.	-	.	-	.	-
CCOc1ccc(NC(=O)NCCc2c(C)nn(C)c2C)cc1	.	-	.	-	.	-
CCOc1ccc(-c2c(C)nn3c(C)c(C(=O)NCCc4ccccc4)cnc23)cc1OCC	.	-	.	-	.	-
COc1ccc(NS(=O)(=O)c2cccc(C(=O)NCC(c3ccc(OC)cc3)N3CCCCC3)c2)cc1 (stereo unspecified)	-	-	-	-	-57	-
SMILES	MCF10A rereplic	KB-3-1 tox	SW480 rerep	KB-V1 MDR tox	DRD3 antagonist	D3 ag
N#Cc1nc(-c2ccccc2)oc1NCCN1CCCCC1	-	-	-	-	-72	-
O=C(NCc1ccccc1)C(c1ccccc1F)n1c(=O)c(-c2ccco2)nc2ccccc21 (stereo unspecified)	.	-	.	-	-	-
Cc1csc(NC(=O)c2ccc(Cn3nc(C)c(Br)c3C)o2)n1	?	?	-	2.6µM	-	-
CCOC(=O)C1CCN(C(=O)COC(=O)/C=C/c2ccccc2)CC1	-	?	7.31µM	-	-	-
COc1ccc(S(=O)(=O)NCCc2sc(C)nc2C)cc1	.	-	.	?	.	-
O=C(NCc1ccc(F)cc1)c1cccc2c1C(=O)c1ccc(N3CCC(Cc4ccccc4)CC3)cc1S2(=O)=O	?	-	-	-	-	42.7
CCOc1ccc(NC(=O)CSc2ccc(-c3ccccn3)nn2)cc1	-	-	-	2.9µM	-	-
O=C(CSc1nc2ccccc2[nH]1)c1ccc2c(c1)OCO2	-	-	-	18.4µM	-	-
Cc1cc(Cl)ccc1NC(=O)CCC(=O)N/N=C/c1cc([N+](=O)[O-])ccc1O	-	-	-	?	-55.9	-
CCn1ncc(Br)c1C(=O)Nc1ccccc1OC	-	13µM	-	11.6µM	-	-
Cc1ccc2c(=O)cc(C(=O)Nc3c(C(=O)c4ccccc4)oc4ccccc34)oc2c1	.	-	.	-	.	-
Cc1nn(Cc2cccc(C(=O)N3N=C(C(F)F)CC3(O)C(F)F)c2)c(C)c1[N+](=O)[O-] (stereo unspecified)	?	-	-	8.2µM	-	-
N#CC1=C(N)C2=CCCC[C@H]2[C@H](c2cccc(F)c2)C1(C#N)C#N	21µM	-	-	-	-	-
Clc1cccc(-n2ncc3c(NCCCn4ccnc4)ncnc32)c1	.	-	.	-	.	-
CC(C)N1CCc2c(sc(NC(=O)c3ccc(S(=O)(=O)N4CCCCC4C)cc3)c2C(N)=O)C1 (stereo unspecified)	?	-	20.6µM	-	-	-
COc1ccc(N2CCN(S(=O)(=O)CCNC(=O)COc3ccccc3F)CC2)cc1	.	.	.	.	.	-
FC(F)(F)c1cc(-c2ccccc2)nc(NCC2CCCO2)n1 (stereo unspecified)	-	-	-	-	-	-
Cc1nc2ccc(S(=O)(=O)NC(CC(C)C)C(=O)N3CCN(c4ccc(F)cc4)CC3)cc2s1 (stereo unspecified)	.	-	.	-	.	-
Nc1ccc2c(c1)N1CCN=C1S2	-	-	-	-	-64.4	-
COc1ccc(-c2cc(C(F)(F)F)n3nc(C(=O)N(C)Cc4ccccc4)cc3n2)cc1OC	?	-	21µM	?	-	-
CN(c1nccc(=O)[nH]1)C1CCN(c2nc3ccccc3n2Cc2ccc(F)cc2)CC1	?	.	?	.	.	-
Cc1ccc(-c2c(C(=O)N(C)Cc3ccccc3)oc(=O)c3ccccc23)cc1	?	18µM!	-	4.6µM!	-	-
CCOc1ccc(-c2nonc2NC(=O)c2oc3cc(C)ccc3c2C)cc1	.	.	.	.	.	-
CCc1nc(SCC(=O)NCCc2ccccc2)c2oc3ccccc3c2n1	-	-	-	18µM	-	-
Cc1ccc(S(=O)(=O)C2(C(=O)N3CCN(C4CCCCC4)CC3)CC2)cc1	-	-	-	16.4µM	-	-
O=C(O)CSc1nc(-c2ccccc2)nc2c1oc1ccccc12	-	-	-	-	?	-
COC(=O)c1ccc(Oc2cc(C)nc(SC)n2)cc1	3.66µM	5.8µM	-	4.61µM	-	-
Cc1ccc(C(=O)c2c(N)c(C(=O)Nc3cccc(C(F)(F)F)c3)c3ccccn23)cc1	.	-	.	-	.	-
